Experimental data from PubChem BioAssay (NCI).
The panel holds about 79,000 compounds, 15% with a hit somewhere; the sample as a whole holds those more often. A number with no mark means an inactive call. Calls of active or inactive are those of the source. Rule as the data show it: active = growth inhibition above about 70%; inactive = the rest.

Assay: NCI Yeast Anticancer Drug Screen. Data for the sgs1 strain (AID 173);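 also: 0% = growth of vehicle-only control cultures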
Conditions: S. cerevisiae sgs1 mutant, active compounds read high
Method: Growth inhibition of yeast strains with defined genetic alterations is measured as a screen for potential anti-cancer activity. Selected strains with alterations in DNA damage repair or cell cycle control were exposed to compounds and growth inhibition was measured relative to vehicle treated controls. The strain used in this assay is sgs1

SMILES | growth inhibition (at 1.2 µM) | growth inhibition (at 3.7 µM) | growth inhibition (at 11.0 µM) | growth inhibition (at 33.0 µM) | growth inhibition (at 100.0 µM)
c1c[nH]c(CN2CCN(Cc3ncc[nH]3)CC2)n1 | -2% | 17% | 96% (active) | 98% (active) | 99% (active)
O=C(O)c1c2ccc(Cl)cc2nc2[nH]c(=O)[nH]c(=O)c12 | -39% | -31% | -26% | -10% | 1%
O=C(O)CNC(c1ccccc1)(c1ccccc1)c1ccccc1 | 3% | 3% | 5% | 89% (active) | 97% (active)
O=C1c2cccc3cccc(c23)C(=O)N1O | 14% | 8% | 19% | 67% | 91% (active)
OC1(c2ccccc2)C2CC=CC2C1(c1ccccc1)c1ccccc1 (stereo not given) | -15% | -2% | -2% | 54% | 77% (active)
CCCCOc1ccc2nc(C)cc(N=[N+]=[N-])c2c1 | 12% | 13% | 15% | 41% | 96% (active)
Clc1nc(Cl)nc(Nc2cccc3ccccc23)n1 | 31% | 47% | 77% (active) | 96% (active) | 98% (active)
COc1ccc(/C=C2\SC(=S)N(/C=C3\C(=O)N(c4ccccc4)N=C3C)C2=O)cc1OC | 4% | 15% | 42% | 86% (active) | 90% (active)
